High-throughput results: PubChem BioAssay, National Center for Advancing Translational Sciences (NCATS)
EPAC2 agonist = agonists of human EPAC2 (RAPGEF4); 360,000 compounds, 0.079% hits; AID 720711; EPAC2 activation, biochemical qHTS; response scale: 100% = 6.5 mM cAMP response; Potency, µM (top dose mostly 154 µM), for the others: at the highest dose activation, usual class: activators; Q8WZA2; also: nearly all actives have a fitted effect of over 50% in size
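EPAC2 (100 nM) mixed with Rap1B loaded with BODIPY-GDP (250 nM) plus 50 uM unlabeled GDP; compounds pinned in, 5 min RT, then read every 5 min for 30 min (ex 480, em 540 nm). Normalized to cAMP control.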
USP2a block = USP2a (human) protease inhibition; O75604; USP2 core, Ub-CHOP2 coupled fluorogenic reporter, 485/531; Potency, µM (top dose mostly 38.3 µM), inactives show at the top dose activity change, negative = inhibition, hits mostly inhibitors; 330,000 compounds, 0.01% hits; AID 463254;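 also: plate controls were DMSO wells for no effect and full inhibition by NEM control for full effect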
Target sequence (O75604 whole entry, looked up): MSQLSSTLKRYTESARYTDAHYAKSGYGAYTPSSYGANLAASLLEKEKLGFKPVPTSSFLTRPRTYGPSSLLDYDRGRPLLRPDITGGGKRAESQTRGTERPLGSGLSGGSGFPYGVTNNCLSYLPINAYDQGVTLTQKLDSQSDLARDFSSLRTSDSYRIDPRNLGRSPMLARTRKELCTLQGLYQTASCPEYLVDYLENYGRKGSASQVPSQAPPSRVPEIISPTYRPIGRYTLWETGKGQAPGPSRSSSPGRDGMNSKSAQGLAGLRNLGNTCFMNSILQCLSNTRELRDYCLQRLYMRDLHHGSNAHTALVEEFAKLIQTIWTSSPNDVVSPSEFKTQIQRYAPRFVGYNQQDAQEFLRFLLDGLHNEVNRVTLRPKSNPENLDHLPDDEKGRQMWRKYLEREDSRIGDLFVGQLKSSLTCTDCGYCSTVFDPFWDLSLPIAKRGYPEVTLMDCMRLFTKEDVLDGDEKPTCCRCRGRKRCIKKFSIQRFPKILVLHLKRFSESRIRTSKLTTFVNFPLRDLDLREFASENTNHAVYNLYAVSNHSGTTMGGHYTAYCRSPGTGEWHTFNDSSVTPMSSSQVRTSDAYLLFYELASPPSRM
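Deubiquitinase activity read as fluorescence (485/531 nm) after Ub-CHOP2 cleavage activates the enterokinase reporter on its substrate; USP2 core 10nM, Ub-CHOP2 and substrate 25nM each, 30min compound preincubation then 60min RT; data normalized to NEM, curves fitted.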
EPAC1 agonist = activates human EPAC1 exchange factor; EPAC1 agonist qHTS, biochemical assay; response scale: 100% = response to 6.5 mM cAMP; 360,000 compounds, 0.073% hits; Potency, µM (top dose mostly 154 µM), for inactives: at the top dose activation, hits mostly activators; O95398; also: nearly all actives have a fitted effect of over 60% in size
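Compounds were pinned as a concentration titration into mixtures of EPAC1 (100 nM), BODIPY-GDP-loaded Rap1B (250 nM) and GDP (50 uM). After 5 min at room temperature, fluorescence was followed for 30 min; activity was scaled to 6.5 mM cAMP.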
USP1-UAF1 inh = inhibitors of human USP1/UAF1 deubiquitinase; O94782; recombinant USP1/UAF1, Ub-Rhodamine cleavage fluorescence; Potency, µM (top dose mostly 57.1 µM), for the others: at the highest dose activity change, negative = inhibition, most hits filed as inhibitors; 390,000 compounds, 0.23% hits; AID 743255; also: % is scaled to controls: 0 for no effect and ±100 for the full control effect; nearly all actives have a fitted effect of over 60% in size
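1 nM enzyme complex + cpd, 15 min RT; start with Ub-Rho 150nM final; kinetic fluorescence ex 480/em 540, 6 reads q60 s. Buffer 50mM HEPES pH 7.8, 0.5mM EDTA, 0.1 mg/ml BSA, 1mM TCEP, 0.01% Tween-20.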
EPAC2 antagonist = EPAC2 (human) antagonism; 360,000 compounds, 0.18% hits; Q8WZA2; Potency, µM (series often up to 114 µM), inactives show top-dose activity, negative = inhibition, usual class: inhibitors; AID 720708; EPAC2 GEF exchange of Rap1B-BODIPY-GDP, fluorescence; also: % is scaled to controls: 0 for no effect and ±100 for the full control effect; nearly all actives have a fitted effect of over 45% in size
EPAC1 antagonist = antagonists of human EPAC1 | O95398 | EPAC1 GEF assay, Rap1b-BODIPY-GDP exchange fluorescence | Potency, µM (series often up to 115 µM), inactives show top-dose activity change, negative = inhibition, actives largely listed as inhibitors | 360,000 compounds, 0.14% hits | AID 720709;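 also: plate controls were vehicle for no effect and positive control for full effect; nearly all actives have a fitted effect of over 50% in size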
* hit, by the source's call. Shown are actives, neighbours in structure and some others; about 0.45% of the full set was active somewhere. Calls follow the shape of the dose curve; as a rule, active = well fitted curve in the direction sought with a large enough effect; inconclusive = small, poorly fitted or top-dose-only effect, or another doubt; inactive = no such curve, though single readings can be large; an effect the other way counts as inactive or inconclusive. Potency is read from the fitted curve at half-maximal effect.

For COc1cccc(Cn2c(=O)c3ccccc3n3nc(C)cc23)c1 the results were EPAC2 agonist 14%, USP2a block 10%, EPAC1 agonist 15%, USP1-UAF1 inh -23%, EPAC2 antagonist 50µM* and EPAC1 antagonist -5%.
Screening O=c1cc(-c2ccc(O)cc2)oc2c1ccc1ccccc12 returned EPAC2 agonist -4%, USP2a block 0%, EPAC1 agonist -1%, USP1-UAF1 inh -22%, EPAC2 antagonist 7% and EPAC1 antagonist 1%.
`CC(=O)OCCn1c2nc(=O)[nH]c(=O)c-2nc2cc(C)c(C)cc21` gave EPAC2 agonist 100µM*, USP2a block inconclusive, EPAC1 agonist 50µM*, USP1-UAF1 inh 28µM*, EPAC2 antagonist inactive and EPAC1 antagonist inactive.
Screening COc1ccc(N2C(=O)[C@@H]3[C@H](C2=O)[C@H]2c4ccccc4C=CN2[C@@H]3C(C)=O)cc1 returned EPAC2 agonist 11%, USP2a block 4%, EPAC1 agonist 3%, USP1-UAF1 inh 16µM*, EPAC2 antagonist 1% and EPAC1 antagonist -8%.
Cc1c(C)c2ccc(OCC(=O)Nc3ccc(S(N)(=O)=O)cc3)c(C)c2oc1=O was read as EPAC2 agonist -7%, USP2a block 2%, EPAC1 agonist -3%, USP1-UAF1 inh -11%, EPAC2 antagonist 22% and EPAC1 antagonist 71µM*.
`COc1ccc(NC(=O)c2nc(SCc3ccccc3F)ncc2Cl)cc1` gave USP1-UAF1 inh -2%.
CCOC(=O)c1c(S(=O)(=O)N2CCC(C(=O)N3CCN(c4ccc(F)cc4)CC3)CC2)c(C)n(C)c1C was read as USP1-UAF1 inh -28%.
`CC(=O)C[C@H]1SC[C@@H](C(C)C)N1S(=O)(=O)c1ccc(C)cc1` gave EPAC2 agonist 6%, EPAC1 agonist 4%, EPAC2 antagonist 40µM* and EPAC1 antagonist -19%.
For CC12CCC3c4ccc(OCC(=O)O)cc4CCC3C1CCC2=O (stereo not drawn) the results were EPAC2 agonist 0%, EPAC1 agonist 11%, USP1-UAF1 inh -18%, EPAC2 antagonist -6% and EPAC1 antagonist -1%.
For CC(=O)Nc1ccc(C=NNc2ccc([N+](=O)[O-])cc2S(=O)(=O)Nc2ccccc2C(=O)O)cc1 the results were EPAC2 agonist 0%, USP2a block -5%, EPAC1 agonist -2%, USP1-UAF1 inh -18%, EPAC2 antagonist inconclusive and EPAC1 antagonist inconclusive.
For O=C(c1ccccc1)c1ccc(O)cc1O the results were EPAC2 agonist 100µM*, USP2a block inconclusive, EPAC1 agonist 100µM*, USP1-UAF1 inh 28µM*, EPAC2 antagonist 96% and EPAC1 antagonist 107%.
`CCc1nnc(NS(=O)(=O)c2ccc(NC(=S)NC(=O)/C=C/c3ccccc3)cc2)s1` gave EPAC2 agonist 8%, USP2a block 2%, EPAC1 agonist 2%, USP1-UAF1 inh -11%, EPAC2 antagonist -7% and EPAC1 antagonist inconclusive.
COc1ccc(-n2cnc3cc(C(=O)NCCC4=CCCCC4)ccc32)cc1 was read as USP1-UAF1 inh -26%.
For Cc1ccc(S(=O)(=O)Nc2ccc3cc([N+](=O)[O-])ccc3c2[N+](=O)[O-])cc1 the results were EPAC2 agonist -5%, EPAC1 agonist -2%, USP1-UAF1 inh -19%, EPAC2 antagonist 50µM* and EPAC1 antagonist 79µM*.
COc1ccc(C(=O)Nc2nc(-c3ccc([N+](=O)[O-])cc3)c(-c3ccc(OC)cc3)s2)cc1 was read as EPAC2 agonist 100µM*, USP2a block 9%, EPAC1 agonist 112µM*, USP1-UAF1 inh inconclusive, EPAC2 antagonist 136% and EPAC1 antagonist 457%.
Screening CCCNC(=O)c1ccc2c(=O)c(O)c(-c3ccsc3)[nH]c2c1 returned EPAC2 agonist 89µM*, USP2a block -1%, EPAC1 agonist 21%, USP1-UAF1 inh -14%, EPAC2 antagonist 10% and EPAC1 antagonist -1%.
Screening CCc1cccc(CC)c1N1C(=O)COCC1=O returned EPAC2 agonist -3%, EPAC1 agonist -10%, USP1-UAF1 inh -14%, EPAC2 antagonist 4% and EPAC1 antagonist -1%.
For CCOC(=O)CSc1nc2sc3c(c2c(=O)n1-c1ccccc1)CCC(C(C)(C)C)C3 (stereo not drawn) the results were USP1-UAF1 inh -31%.
For O=C(O)c1ccccc1NS(=O)(=O)c1ccc(N/N=C/c2cccc(O)c2O)c([N+](=O)[O-])c1 the results were EPAC2 agonist -6%, EPAC1 agonist -12%, USP1-UAF1 inh -24%, EPAC2 antagonist -26% and EPAC1 antagonist 25µM*.
COc1cccc(NC(=O)c2sc3nc(C)c(C(=O)Nc4ccc(C)cc4C)c(-c4ccco4)c3c2N)c1 was read as USP1-UAF1 inh 35µM*.
`CN(C(=O)c1cccc(NC(=O)Cc2ccc(NC(=O)C3CCCN(C(=O)C4CCC4)C3)cc2)c1)C1CCCCC1` (stereo not drawn) gave EPAC2 agonist 1%, EPAC1 agonist -15%, USP1-UAF1 inh -31%, EPAC2 antagonist 5% and EPAC1 antagonist 17%.
Screening Nc1c(C(=O)Nc2ccc(F)cc2)sc2nc(-c3cccs3)cc(C(F)(F)F)c12 returned USP1-UAF1 inh inactive.
`O=C(/C=C/c1cccc(O)c1)c1cccnc1` gave EPAC2 agonist 8%, USP2a block 1%, EPAC1 agonist 8%, USP1-UAF1 inh 7%, EPAC2 antagonist 4% and EPAC1 antagonist 3%.
Screening O=S(=O)(O)c1cc(O)c2c(O)c(N=Nc3cc(Cl)ccc3O)c(S(=O)(=O)O)cc2c1 returned EPAC2 agonist -11%, USP2a block -13%, EPAC1 agonist 1%, USP1-UAF1 inh inconclusive, EPAC2 antagonist 28µM* and EPAC1 antagonist inconclusive.
